According to the supplement of paper PMC8728848:
This is one part of a sample in which the strongest signals are shown more often than they occur.

How the values were obtained:
Experiment in all cases: glycan array binding signal (z-score within array); higher = stronger binding
Conditions in all cases: glycan notation: IUPAC condensed, linker removed
[1] = target: Fuc(a1-2)Gal(b1-4)GlcNAc
Method in brief: (§1)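 The binding signal is a Z-score computed within each array. Data were drawn from 3228 arrays in the Consortium for Functional Glycomics database, restricted to those with a known protein sequence. Scores were averaged over arrays of the same protein sequence at different concentrations or buffers, and over linkers, and negative values can be taken as non-binding.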

[2] = target: Fuc(a1-2)Gal(b1-4)GlcNAc(b1-3)Gal(b1-4)GlcNAc(b1-2)Man(a1-3)[Fuc(a1-2)Gal(b1-4)GlcNAc(b1-3)Gal(b1-4)GlcNAc(b1-2)Man(a1-6)]Man(b1-4)GlcNAc(b1-4)GlcNAc
Method in brief: as §1

[3] = target: Fuc(a1-2)[Gal(a1-3)]Gal(b1-3)GalNAc(b1-3)Gal(a1-4)Gal(b1-4)Glc
Method in brief: as §1

[4] = target: Fuc(a1-2)[GalNAc(a1-3)]Gal(b1-4)GlcNAc(b1-2)Man
Method in brief: as §1

[5] = target: Fuc(a1-4)GlcNAc
Method in brief: as §1

[6] = target: Gal(a1-3)Gal(b1-3)GlcNAc(b1-6)GalNAc
Method in brief: as §1

[7] = target: Gal(a1-3)[Gal(a1-4)]Gal(b1-4)GlcNAc
Method in brief: as §1

[8] = target: Gal(a1-4)GlcNAc
Method in brief: as §1

[9] = target: Gal(b1-3)GlcNAc(b1-3)Gal(b1-4)GlcNAc(b1-2)[Gal(b1-3)GlcNAc(b1-3)Gal(b1-4)GlcNAc(b1-6)]Man(a1-6)[Gal(b1-3)GlcNAc(b1-3)Gal(b1-4)GlcNAc(b1-2)Man(a1-3)]Man(b1-4)GlcNAc(b1-4)[Fuc(a1-6)]GlcNAc
Method in brief: as §1

[10] = target: Gal(b1-3)GlcNAc(b1-3)Gal(b1-4)GlcNAc(b1-6)[Gal(b1-3)GlcNAc(b1-3)]Gal(b1-4)Glc
Method in brief: as §1

[11] = target: Gal(b1-4)GlcNAc(b1-2)Man(a1-3)[Gal(b1-4)GlcNAc(b1-2)Man(a1-6)]Man(b1-4)GlcNAc(b1-4)GlcNAc
Method in brief: as §1

[12] = target: Gal(b1-4)GlcNAc(b1-2)[Gal(b1-4)GlcNAc(b1-4)]Man(a1-3)[GlcNAc(b1-4)][Gal(b1-4)GlcNAc(b1-2)Man(a1-6)]Man(b1-4)GlcNAc(b1-4)GlcNAc
Method in brief: as §1

[13] = target: Gal(b1-4)GlcNAc(b1-3)Gal(b1-4)GlcNAc(b1-3)Gal(b1-4)GlcNAc
Method in brief: as §1

[14] = target: Gal(b1-4)GlcNAc(b1-3)Gal(b1-4)GlcNAc(b1-3)Gal(b1-4)GlcNAc(b1-3)Gal(b1-4)GlcNAc(b1-3)Gal(b1-4)GlcNAc(b1-2)[Gal(b1-4)GlcNAc(b1-3)Gal(b1-4)GlcNAc(b1-3)Gal(b1-4)GlcNAc(b1-3)Gal(b1-4)GlcNAc(b1-3)Gal(b1-4)GlcNAc(b1-6)]Man(a1-6)[Gal(b1-4)GlcNAc(b1-3)Gal(b1-4)GlcNAc(b1-3)Gal(b1-4)GlcNAc(b1-3)Gal(b1-4)GlcNAc(b1-3)Gal(b1-4)GlcNAc(b1-2)Man(a1-3)]Man(b1-4)GlcNAc(b1-4)[Fuc(a1-6)]GlcNAc
Method in brief: as §1

[15] = target: Gal(b1-4)GlcNAc(b1-3)[GlcNAc(b1-6)]Gal(b1-4)GlcNAc
Method in brief: as §1

[16] = target: Gal(b1-4)GlcNAc(b1-6)GalNAc
Method in brief: as §1

[17] = target: Gal4S(b1-4)GlcNAc
Method in brief: as §1

[18] = target: GalNAc(a1-3)Gal
Method in brief: as §1

[19] = target: GalNAc(b1-4)GlcNAc(b1-3)GalNAc(b1-4)GlcNAc
Method in brief: as §1

[20] = target: GlcNAc(b1-3)Gal(b1-4)GlcNAc(b1-2)[GlcNAc(b1-3)Gal(b1-4)GlcNAc(b1-6)]Man(a1-6)[GlcNAc(b1-3)Gal(b1-4)GlcNAc(b1-2)Man(a1-3)]Man(b1-4)GlcNAc(b1-4)GlcNAc
Method in brief: as §1

[21] = target: GlcNAc(b1-3)Gal(b1-4)GlcNAc(b1-3)Gal(b1-4)GlcNAc(b1-2)Man(a1-3)[GlcNAc(b1-3)Gal(b1-4)GlcNAc(b1-3)Gal(b1-4)GlcNAc(b1-2)Man(a1-6)]Man(b1-4)GlcNAc(b1-4)GlcNAc
Method in brief: as §1

[22] = target: GlcNAc(b1-3)Gal(b1-4)GlcNAc(b1-3)Gal(b1-4)GlcNAc(b1-3)Gal(b1-4)GlcNAc(b1-2)Man(a1-3)[GlcNAc(b1-3)Gal(b1-4)GlcNAc(b1-3)Gal(b1-4)GlcNAc(b1-3)Gal(b1-4)GlcNAc(b1-2)Man(a1-6)]Man(b1-4)GlcNAc(b1-4)[Fuc(a1-6)]GlcNAc
Method in brief: as §1

[23] = target: GlcNAc(b1-3)Gal(b1-4)GlcNAc(b1-3)Gal(b1-4)GlcNAc(b1-3)Gal(b1-4)GlcNAc(b1-3)Gal(b1-4)GlcNAc(b1-2)Man(a1-3)[GlcNAc(b1-3)Gal(b1-4)GlcNAc(b1-3)Gal(b1-4)GlcNAc(b1-3)Gal(b1-4)GlcNAc(b1-3)Gal(b1-4)GlcNAc(b1-2)Man(a1-6)]Man(b1-4)GlcNAc(b1-4)[Fuc(a1-6)]GlcNAc
Method in brief: as §1

[24] = target: GlcNAc(b1-3)Gal(b1-4)GlcNAc(b1-3)Gal(b1-4)GlcNAc(b1-3)Gal(b1-4)GlcNAc(b1-3)Gal(b1-4)GlcNAc(b1-2)[GlcNAc(b1-3)Gal(b1-4)GlcNAc(b1-3)Gal(b1-4)GlcNAc(b1-3)Gal(b1-4)GlcNAc(b1-3)Gal(b1-4)GlcNAc(b1-6)]Man(a1-6)[GlcNAc(b1-3)Gal(b1-4)GlcNAc(b1-3)Gal(b1-4)GlcNAc(b1-3)Gal(b1-4)GlcNAc(b1-3)Gal(b1-4)GlcNAc(b1-2)Man(a1-3)]Man(b1-4)GlcNAc(b1-4)[Fuc(a1-6)]GlcNAc
Method in brief: as §1

[25] = target: GlcNAc(b1-4)[GlcNAc(b1-6)]GalNAc
Method in brief: as §1

[26] = target: Kdn(a2-3)Gal(b1-4)GlcNAc
Method in brief: as §1

[27] = target: Neu5Ac(a2-3)Gal(b1-3)[Fuc(a1-4)]GlcNAc
Method in brief: as §1

[28] = target: Neu5Ac(a2-3)Gal(b1-3)[Fuc(a1-4)]GlcNAc(b1-3)Gal(b1-3)[Fuc(a1-4)]GlcNAc
Method in brief: as §1

[29] = target: Neu5Ac(a2-3)Gal(b1-3)[Neu5Ac(a2-6)]GalNAc
Method in brief: as §1

[30] = target: Neu5Ac(a2-3)Gal(b1-4)GlcNAc(b1-2)Man(a1-3)[Neu5Ac(a2-3)Gal(b1-4)GlcNAc(b1-2)Man(a1-6)]Man(b1-4)GlcNAc(b1-4)GlcNAc
Method in brief: as §1

[31] = target: Neu5Ac(a2-3)Gal(b1-4)GlcNAc(b1-3)Gal(b1-4)GlcNAc
Method in brief: as §1

[32] = target: Neu5Ac(a2-3)Gal(b1-4)GlcNAc(b1-3)[Neu5Ac(a2-3)Gal(b1-4)GlcNAc(b1-6)]GalNAc
Method in brief: as §1

[33] = target: Neu5Ac(a2-3)Gal(b1-4)[Fuc(a1-3)]GlcNAc
Method in brief: as §1

[34] = target: Neu5Ac(a2-6)Gal(b1-4)GlcNAc(b1-2)Man(a1-3)[GlcNAc(b1-4)][Neu5Ac(a2-6)Gal(b1-4)GlcNAc(b1-2)Man(a1-6)]Man(b1-4)GlcNAc(b1-4)GlcNAc
Method in brief: as §1

[35] = target: Neu5Ac(a2-6)Gal(b1-4)GlcNAc(b1-2)Man(a1-3)[Neu5Ac(a2-3)Gal(b1-4)GlcNAc(b1-2)Man(a1-6)]Man(b1-4)GlcNAc(b1-4)GlcNAc
Method in brief: as §1

[36] = target: Neu5Ac(a2-6)Gal(b1-4)GlcNAc(b1-2)Man(a1-3)[Neu5Ac(a2-6)Gal(b1-4)GlcNAc(b1-2)Man(a1-6)]Man(b1-4)GlcNAc(b1-4)GlcNAc
Method in brief: as §1

[37] = target: Neu5Ac(a2-6)Gal(b1-4)GlcNAc(b1-2)Man(a1-3)[Neu5Ac(a2-6)Gal(b1-4)GlcNAc(b1-2)Man(a1-6)]Man(b1-4)GlcNAc(b1-4)[Fuc(a1-6)]GlcNAc
Method in brief: as §1

[38] = target: Neu5Ac(a2-6)Gal(b1-4)GlcNAc(b1-3)Gal(b1-4)GlcNAc(b1-3)Gal(b1-4)GlcNAc
Method in brief: as §1

[39] = target: Neu5Ac(a2-6)Gal(b1-4)GlcNAc(b1-6)GalNAc
Method in brief: as §1

[40] = target: Neu5Ac(a2-6)Gal(b1-4)GlcNAc6S
Method in brief: as §1

[41] = target: Neu5Ac(a2-8)Neu5Ac(a2-3)Gal(b1-4)GlcNAc
Method in brief: as §1

[42] = target: Neu5Ac(a2-8)Neu5Gc(a2-3)Gal(b1-4)GlcNAc
Method in brief: as §1

[43] = target: Neu5Gc(a2-3)Gal(b1-3)GlcNAc
Method in brief: as §1

[44] = target: Neu5Gc(a2-3)Gal(b1-3)[Fuc(a1-4)]GlcNAc
Method in brief: as §1

[45] = target: Neu5Gc(a2-8)Neu5Gc(a2-3)Gal(b1-4)GlcNAc(b1-3)Gal(b1-4)GlcNAc
Method in brief: as §1

[46] = target: Neu5Gc(a2-8)Neu5Gc(a2-6)Gal(b1-4)GlcNAc
Method in brief: as §1

B1: PX9961W-pdi-543-27-543 (Parabacteroides distasonis) (protein)
chain: EGNATTTSYFLNDQQAIDAIDGLYERFHQEGCYGRELFWEQGAACDIVWGRTRGYNSLATLAYTGDESPLRDVFSRMYSTMSRANWIIQELVKKEKGTTLTAVEKRSLGEAYFSRGWAHYLIAYRYGTDKQGVPFVRYEDFPDDYDNSIPPQQATVMDNYKLIIEDMDKAIAYLPIFESYDADNRGRAHQAAAVAFKAKTYAYWATWDATQWNNVIEMVNQLENNYNRDLAPTFAELFSSDLKDYWNAEYLWTIPSIGGALPGGTEFPGIILENKGWGKYNGWGQMKPSYDIYEEMAKDGKGNDRLVRSILEYNQEFPFFGETRKFWSTSDLEAGFMINKYMDAFKYSDPVGEGAVSANGDWPTVRVNFPIIRFAEMLLFRAEAYLMTGQADKATADINRIRLRSNLTPLTGTATMKDLYHERRCELAFEFTDHLFDLKRWNRSSNADIKTLADKELNAHPRIRRYEDRANPESAFTIIGYEDYTNKNAYQAHMMVFPYPSEEITKSNGQLKQNEGY
With B1 the “glycan array binding signal (z-score)” value [1] was -0.724, the “glycan array binding signal (z-score)” value [2] was 0.321 and the “glycan array binding signal (z-score)” value [3] was -0.488. For the same binder, the “glycan array binding signal (z-score)” value [4] was 0.843, the “glycan array binding signal (z-score)” value [5] was -0.806 and the “glycan array binding signal (z-score)” value [6] was -0.936. The “glycan array binding signal (z-score)” value [7] was 4.9, the “glycan array binding signal (z-score)” value [8] was -0.436 and the “glycan array binding signal (z-score)” value [9] was 3.68. For the same binder, the “glycan array binding signal (z-score)” value [10] was 2.47, the “glycan array binding signal (z-score)” value [11] was 0.803 and the “glycan array binding signal (z-score)” value [12] was -0.379. For the same binder, the “glycan array binding signal (z-score)” value [13] was 0.348, the “glycan array binding signal (z-score)” value [14] was 2.95 and the “glycan array binding signal (z-score)” value [15] was -1.13. For the same binder, the “glycan array binding signal (z-score)” value [16] was 0.97, the “glycan array binding signal (z-score)” value [17] was -0.282 and the “glycan array binding signal (z-score)” value [18] was -0.723. The “glycan array binding signal (z-score)” value [19] was -0.156, the “glycan array binding signal (z-score)” value [20] was 2.42 and the “glycan array binding signal (z-score)” value [21] was 2.38. For the same binder, the “glycan array binding signal (z-score)” value [22] was 1.14, the “glycan array binding signal (z-score)” value [23] was 2.16 and the “glycan array binding signal (z-score)” value [24] was 2.07. For the same binder, the “glycan array binding signal (z-score)” value [25] was 0.793, the “glycan array binding signal (z-score)” value [26] was -0.351 and the “glycan array binding signal (z-score)” value [27] was -0.779. The “glycan array binding signal (z-score)” value [28] was 2.45, the “glycan array binding signal (z-score)” value [29] was -1.05 and the “glycan array binding signal (z-score)” value [30] was -0.589. For the same binder, the “glycan array binding signal (z-score)” value [31] was -0.712, the “glycan array binding signal (z-score)” value [32] was -0.167 and the “glycan array binding signal (z-score)” value [33] was -0.648. The “glycan array binding signal (z-score)” value [34] was -0.023, the “glycan array binding signal (z-score)” value [35] was -0.733 and the “glycan array binding signal (z-score)” value [36] was -0.249. The “glycan array binding signal (z-score)” value [37] was 0.138, the “glycan array binding signal (z-score)” value [38] was -0.315 and the “glycan array binding signal (z-score)” value [39] was 0.508. For the same binder, the “glycan array binding signal (z-score)” value [40] was -0.912, the “glycan array binding signal (z-score)” value [41] was -0.026 and the “glycan array binding signal (z-score)” value [42] was 14.4. The “glycan array binding signal (z-score)” value [43] was -0.935, the “glycan array binding signal (z-score)” value [44] was -0.874 and the “glycan array binding signal (z-score)” value [45] was -0.859. The “glycan array binding signal (z-score)” value [46] was 0.393.
